Screening data deposited in PubChem by several laboratories.
Rows were chosen to be rich in hits. Some 22% of all compounds tested hit in one or more screens of this group.
CYP2C19 activ: increases human CYP2C19 enzyme activity | P33261 | recombinant CYP2C19, luciferin-H EGE luminescence; active compounds read high; 0 = fully inhibited enzyme, 1 = untreated enzyme | activation factor at 5 µM | 96,000 tested, under 10 active;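 active means activation factor of at least 2 at 5 µM in the primary screen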;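 further: 0 = wells with 2.5 mM tranylcypromine and 1 = vehicle-only wells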
Target sequence (P33261 whole entry, looked up): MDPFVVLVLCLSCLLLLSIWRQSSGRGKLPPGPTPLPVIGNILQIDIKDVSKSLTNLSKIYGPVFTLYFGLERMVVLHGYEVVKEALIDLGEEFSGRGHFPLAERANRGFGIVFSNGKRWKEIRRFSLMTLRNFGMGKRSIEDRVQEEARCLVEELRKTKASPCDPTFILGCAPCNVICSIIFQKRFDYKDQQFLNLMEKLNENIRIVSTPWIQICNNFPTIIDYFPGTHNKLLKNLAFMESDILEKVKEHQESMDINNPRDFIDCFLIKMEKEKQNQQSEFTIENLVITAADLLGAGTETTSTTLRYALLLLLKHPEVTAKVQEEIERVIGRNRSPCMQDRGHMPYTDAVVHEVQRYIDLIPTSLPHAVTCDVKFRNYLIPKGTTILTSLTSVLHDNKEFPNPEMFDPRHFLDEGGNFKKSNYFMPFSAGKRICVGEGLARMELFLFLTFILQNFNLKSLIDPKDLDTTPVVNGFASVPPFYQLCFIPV
E-sel TNF inh: TNF alpha driven E-selectin expression inhibition. inhibition, % at 2 µM. HUVEC TNFa-induced E-selectin immunofluorescence, high content. 0.71% of 120,000 active;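 active means inhibition above the batch mean plus 3 SD, and confirmed as a hit on visual image review, cut at about 43% in these data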;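 further: 0% = TNF-stimulated DMSO wells and 100% = unstimulated control wells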
cytoskel mod: cytoskeleton assembly modification; HUVEC TNFa F-actin phalloidin imaging, high content; AID 836; 0.18% of 91,000 active; inhibition, % at 2 µM;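 active means inhibition above the batch mean plus 3 SD and confirmed as a hit by visual image inspection, cut at about 30% in these data, passing the limit was not always enough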
CYP2C9 act: CYP2C9 (human) activation. P11712. recombinant CYP2C9, luciferin-H conversion, luminescence; active compounds read high; factor 1 = untreated enzyme, 0 = blocked. activation factor at 5 µM. 1.4% of 96,000 active. AID 1024;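 active means activation factor of 2 or more for CYP2C9 at a 5 µM dose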;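 further: 0 = sulfaphenazole-blocked wells and 1 = vehicle-only wells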
CYP2C9 inhib: blocks human cytochrome P450 2C9; P11712; CYP2C9 Supersomes, luciferin-H conversion, luminescence; inhibition, % at 5 µM; 20% of 96,000 active; AID 777;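 active means blocking of liver enzyme CYP2C9 beyond about 50% at 5 µM, limit read from the data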
CYP2C19 inhib: human CYP2C19 inhibition | CYP2C19 Supersomes, luciferin-H EGE luminescence, 30 min | inhibition, % at 5 µM | 21% of 96,000 active;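 active means CYP2C19 inhibition above a set limit at 5 µM in the primary screen, cut at about 50% in these data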;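 further: plate controls were negative control wells for no effect and 2.5 mM tranylcypromine positive control for full effect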
The depositor's hits bear a star; . = no result shown.

SMILES	CYP2C19 activ	E-sel TNF inh	cytoskel mod	CYP2C9 act	CYP2C9 inhib	CYP2C19 inhib
CCCCn1c(C(C)NC(=O)c2cccs2)nc2ccccc21 (stereo not drawn)	0.8	-63.2	.	0.6	44.5	21.6
O=C(OCc1ccccn1)c1ccc(COc2ccccc2Cl)o1	0.4	16.9	6.6	0.7	25.5	60.9*
Cc1ccc(NC(=O)NC(=S)NC(=O)c2ccccc2)cc1	.	14.7	.	.	.	.
O=C1C2C3c4ccccc4C(c4ccccc43)C2C(=O)N1Cc1ccco1 (stereo not drawn)	0.9	.	.	1	-0.7	9.9
CCOC(CNC(=O)c1cccn2c(=O)c3cc(Cl)ccc3nc12)OCC	0.8	23.2	-11.2	0.3	66.0*	21.8
CCOC(=O)CCCNC(=O)COc1ccccc1C#N	0.7	-19.0	.	1	2.6	33.4
Cc1onc(-c2ccccc2Cl)c1C(=O)Nc1ccc(S(=O)(=O)N2CCCC2)cc1	0.7	-0.1	8.9	0.3	74.9*	30.4
CC(SC#N)C(=O)C12CC3CC(CC(C3)C1)C2 (stereo not drawn)	.	2.6	.	.	.	.
Cc1cccc(N2CCN(C(=O)c3ccc4c(c3)OCCO4)CC2C)c1 (stereo not drawn)	.	-41.3	.	.	.	.
CCn1c(SCC(=O)N2c3ccccc3Sc3ccccc32)nc2c1c(=O)n(C)c(=O)n2C	0.9	.	.	0.6	37.8	5.0
CC(C)N1CCC2(CC1)N=C(c1ccc3c(c1)OCO3)CC(c1cc(Cl)ccc1O)N2 (stereo not drawn)	0.9	1.9	-9.4	0.8	19.5	10.9
COCCN(C(=O)C1CC1)c1nnc(-c2cccc(C)c2)s1	0.3	.	2.4	0.2	80.1*	72.2*
Cc1ccc(-n2nc(C(=O)O)c3ccccc3c2=O)cc1C	1.1	16.9	5.5	0.9	14.6	-11.8
OCCCc1nc2n(n1)C(c1cccs1)C=C(c1ccccc1)N2 (stereo not drawn)	0.4	.	0.8	0	96.2*	58.1*
CC1CN(Cc2ccc(Cl)cc2Cl)CC(C)O1 (stereo not drawn)	0.5	-4.8	26.6	0.9	14.6	53.5*
COc1cc(CNCCc2c[nH]c3ccccc23)ccc1OCc1ccccc1F	0.6	-11.7	-4.5	0.9	11.0	36.7
CCNC(=O)CC1C(=O)N(c2ccc(C)cc2)C(=O)N1CCc1ccc(OC)c(OC)c1 (stereo not drawn)	1	12.4	-12.7	0.9	6.1	-3.4
CCCn1c(=O)c2ccccc2n2c(SCCOc3ccccc3F)nnc12	0.4	-14.8	5.1	0.5	46.2	55.8*
CC(NC(=O)/C(C#N)=C/c1cn(-c2ccccc2)nc1-c1ccc(F)cc1)c1ccccc1 (stereo not drawn)	.	-30.2	.	.	.	.
CCn1c(CSc2nnc(C)n2-c2ccccc2)nc2cc(S(=O)(=O)N(C)C)ccc21	1	.	20.5	0.3	65.8*	-1.5
COc1ccc(C(=O)CNc2ccc3ccccc3c2)cc1	.	-2.2	.	.	.	.
COC(=O)C1=C(C)N(Cc2ccc(C)cc2)C(=O)/C1=C\c1ccc(O)c(OC)c1	0.5	-29.1	33.4	0.1	92.3*	51.5*
CN(Cc1cnn(C)c1)C(=O)c1cc2ccccc2oc1=O	0.9	10.6	-6.7	1.1	-11.1	14.8
CC(C)Cc1ccc(C(C)C(=O)Nc2nccs2)cc1 (stereo not drawn)	0.5	5.6	.	0.3	67.9*	51.3*
CCCn1c(CN(Cc2ccccc2)Cc2ccccc2)nc2c1c(=O)n(C)c(=O)n2C	0.9	-47.4	.	0.1	86.6*	8.5
SMILES	CYP2C19 activ	E-sel TNF inh	cytoskel mod	CYP2C9 act	CYP2C9 inhib	CYP2C19 inhib
CCN(CC)S(=O)(=O)c1cccc(C(=O)NC(Cc2c[nH]c3ccccc23)c2nnc3n2CCCCC3)c1 (stereo not drawn)	0.9	12.0	11.8	0.8	18.2	6.4
CCCCNC(=O)COC(=O)c1cc(C)nc2ccccc12	0.3	9.2	4.2	2.6*	-160.0	74.7*
CCN(Cc1ccccc1)S(=O)(=O)c1ccc(C(=O)Nc2nnc(-c3ccccc3OC)o2)cc1	1	.	.	0.3	70.1*	0.3
COc1ccc(CN2CC(C(=O)NCCN3CCOCC3)CC2=O)cc1 (stereo not drawn)	1	-15.4	-24.8	1	3.3	1.9
COc1cc(NC(=O)COc2cccc(OC)c2)cc(OC)c1	0.1	.	9.4	1	-4.2	87.8*
COc1cccc(S(=O)(=O)NCc2ccc(C(=O)NCc3ccco3)cc2)c1	0.9	-9.9	-1.8	1	0.8	12.7
COc1ccc(-c2nc(CS(=O)CC(=O)NC3CCCc4ccccc43)c(C)o2)cc1OC (stereo not drawn)	0.4	.	.	0.1	88.0*	55.9*
O=C(COc1ccc(Cl)cc1)N(Cc1ccccc1)c1ccccn1	0	1.2	7.6	0.5	54.6*	97.7*
Cc1cccc(N(CC(=O)Nc2ccc(F)cc2)S(C)(=O)=O)c1	0	-0.3	-7.5	0.2	82.4*	96.4*
Nc1cc(OC(=O)c2cccs2)nn1S(=O)(=O)c1ccc(F)cc1	0.6	.	-24.8	0.1	92.9*	39.8
O=C1CCCc2ccccc2N1Cc1c(Cl)cccc1Cl	0	41.8	-37.4	0.1	90.8*	95.7*
Cc1cccc(N2CC(C(=O)O)CC2=O)c1 (stereo not drawn)	1	-32.0	2.3	1.3	-26.8	3.3
O=C(COC(=O)C1=COCCO1)Nc1ccc2c(c1)OCO2	1.1	0.0	-2.1	1.1	-5.9	-5.9
O=C(COC(=O)c1cccc2ccccc12)Nc1cccnc1Cl	.	-14.0	.	.	.	.
Cc1ccc(Cl)c(OCC(=O)OCC(=O)NC2CCCc3ccccc32)c1 (stereo not drawn)	.	-16.5	.	.	.	.
O=C(N/N=C\c1ccc(CNS(=O)(=O)c2ccc(Cl)cc2)o1)C(=O)Nc1ccc(Oc2ccccc2)cc1	.	91.8*	.	.	.	.
Cc1ccc(S(=O)(=O)CC(=O)Nc2nc(-c3ccccc3)cs2)cc1	0.2	-3.3	.	0	97.4*	85.0*
COc1ccc(C(=O)NCCc2nnc(SCc3nc4ccccc4c(=O)[nH]3)n2C)cc1	1.1	9.9	12.1	0.2	84.1*	-6.4
O=C(CSc1ncn[nH]1)N1CCN(S(=O)(=O)c2ccccc2)CC1	0.5	16.4	3.1	0.6	41.8	48.6
Cc1cc2n(n1)C(c1ccc3c(c1)OCO3)Nc1c(C)cccc1-2 (stereo not drawn)	0	3.1	27.8	0.1	92.2*	98.5*
Cc1ccc(C)c(OCc2nc(-c3cccnc3)no2)c1	0.1	.	-22.2	0.7	30.6	89.7*
Nc1nc(-c2ccccc2)cc(N2CCCCC2)n1	0.5	-13.6	-6.7	0.8	21.4	51.1*
COc1ccc(CCCc2nnc(SCC(=O)Nc3cc(C)c(C)cc3Br)o2)cc1	0.3	-4.0	8.3	0.2	83.2*	68.6*
